Source: PubChem
CHX counter: affects cycloheximide protein synthesis inhibition readout, counter-screen. cell reporter, cycloheximide protein synthesis inhibition counterscreen. AID 2314. max response, %. 300,000 compounds, 12% hits; in the data active = max response mostly above about 13%, no sharp cut-off; inactive = mostly below about 14%; note: read at 38.3 µM for the half of the compounds with a filed dose; 0% is about no effect
Sm TGR inh: inhibitors of Schistosoma mansoni thioredoxin glutathione reductase. Q962Y6. purified TGR, DTNB reduction, TNB absorbance 405 nm. Potency, µM (series often up to 114 µM), for the others: at the top dose activity change, negative = inhibition, most hits filed as inhibitors. 360,000 compounds, 3% hits. AID 485364; note: potency is the fitted concentration of half-maximal effect; % is set by controls: 0 for no effect and ±100 for the full control effect; nearly all actives have a fitted effect of over 60% in size
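TGR 20 nM + NADPH 100 uM (dispensed conc.), cpd preinc 15 min RT; start with NADPH (500 uM addition) then DTNB (15 mM addition). Kinetic TNB absorbance, 405 nm filter. Four-parameter Hill fit across titration.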
TbPYK inhibitor: inhibitors of Trypanosoma brucei pyruvate kinase | Q57TT1 | TbPYK enzyme, Kinase-Glo Plus ATP luminescence, 45 min | Potency, µM (series often up to 76.8 µM), without a hit: top-dose activity, negative = inhibition, hits mostly inhibitors | 410,000 compounds, 0.12% hits | AID 624173; note: potency is the fitted concentration of half-maximal effect; % is set by controls: 0 for no effect and ±100 for the full control effect; nearly all actives have a fitted effect of over 50% in size
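Luminescent Kinase-Glo Plus end-point after 45 min room-temperature reaction of T. brucei pyruvate kinase started with 130 uM ADP (final). Buffer TEA 50 mM pH 7.2 with KCl, MgCl2, BSA, Tween-20; titration-based qHTS with fitted concentration-effect curves.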
Giardia FBPA inh-1: Giardia lamblia aldolase inhibition. 290,000 compounds, 0.71% hits. A8B2U2. purified Giardia FBPA. Potency, µM (highest dose often 59.6 µM), for inactives: top-dose activity, negative = inhibition, actives largely listed as inhibitors; note: potency is the fitted concentration of half-maximal effect; % is set by controls: 0 for no effect and ±100 for the full control effect; nearly all actives have a fitted effect of over 55% in size
Target sequence (A8B2U2 whole entry, looked up): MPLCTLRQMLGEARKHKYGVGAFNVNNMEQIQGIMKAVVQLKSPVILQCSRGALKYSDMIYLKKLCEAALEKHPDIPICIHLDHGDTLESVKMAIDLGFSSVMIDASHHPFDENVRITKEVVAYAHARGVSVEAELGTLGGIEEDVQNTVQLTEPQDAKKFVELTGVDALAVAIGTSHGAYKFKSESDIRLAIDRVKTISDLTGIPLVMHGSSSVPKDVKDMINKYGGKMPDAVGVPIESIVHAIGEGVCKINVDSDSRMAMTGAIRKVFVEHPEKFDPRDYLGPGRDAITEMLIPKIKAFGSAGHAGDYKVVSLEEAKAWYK
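Giardia FBPA (40 nM reagent) was preincubated 10 min at RT with compound (up to 57.5 uM final), then substrate plus GAPDH/TPI/NAD/arsenate coupling system with diaphorase/resazurin was added; resorufin fluorescence (525/598 nm) was read after 20 min.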
LmPK inh: inhibitors of Leishmania mexicana pyruvate kinase; 290,000 compounds, 0.37% hits; purified LmPK, Kinase-Glo ATP luminescence, 1 h; Potency, µM (titrated, usually from 57.5 µM), without a hit: at the highest dose activity change, negative = inhibition, usual class: inhibitors; AID 1721; note: potency is the fitted concentration of half-maximal effect; % is set by controls: 0 for no effect and ±100 for the full control effect
Target sequence (Q27686 whole entry, looked up): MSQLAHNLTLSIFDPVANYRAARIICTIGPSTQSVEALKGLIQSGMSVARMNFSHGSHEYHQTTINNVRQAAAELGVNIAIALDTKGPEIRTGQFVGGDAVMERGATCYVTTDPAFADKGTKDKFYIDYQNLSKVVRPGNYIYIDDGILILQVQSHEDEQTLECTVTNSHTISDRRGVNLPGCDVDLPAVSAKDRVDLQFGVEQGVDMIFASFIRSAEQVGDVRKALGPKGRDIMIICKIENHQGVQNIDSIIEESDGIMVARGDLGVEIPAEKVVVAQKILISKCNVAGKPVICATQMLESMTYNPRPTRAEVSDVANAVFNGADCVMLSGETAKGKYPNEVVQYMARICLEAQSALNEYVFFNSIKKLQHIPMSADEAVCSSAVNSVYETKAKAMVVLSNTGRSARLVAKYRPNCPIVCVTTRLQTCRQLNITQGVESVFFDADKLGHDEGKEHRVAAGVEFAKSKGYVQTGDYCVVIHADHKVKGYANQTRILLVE
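Purified LmPK (0.1 nM) converted ADP (0.1 mM) to ATP with PEP (0.5 mM) in imidazole buffer pH 7.2 with KCl and MgCl2, 1 h at room temperature. ATP was read by Kinase-Glo luminescence; data normalized to uninhibited and no-enzyme controls.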
Shiga inhibitor: inhibitors of Shiga toxin in Vero cells; 290,000 compounds, 9.2% hits; AID 2315; inhibition, % at 38.7 µM; Vero cells, Shiga toxin protein synthesis inhibition reporter; in the data active = inhibition mostly above about 28%, no sharp cut-off; inactive = mostly below about 43%; note: 0% is about no effect
Giardia growth: blocks growth of Giardia lamblia trophozoites | Giardia lamblia trophozoite growth inhibition | shares compounds with Giardia FBPA inh-1 | Potency, µM (doses to about 57.5 µM), for inactives: top-dose activity change, negative = inhibition, actives largely listed as inhibitors | 1,500 compounds, 5% hits;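 note: potency is the fitted concentration of half-maximal effect; trophozoites exposed to compound for 48 h at 37 °C; % is set by controls: 0 for no effect and ±100 for the full control effect; nearly all actives have a fitted effect of over 70% in size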
Mammal cell tox: toxic to mammalian cells in Giardia aldolase counter-screen; shares compounds with Giardia FBPA inh-1; mammalian cell viability counter-screen, qHTS; 1,500 compounds, 4% hits; Potency, µM (series often up to 57.5 µM), for the others: top-dose viability change, negative = toxicity, hits mostly inhibitors; AID 2786;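 note: Chinese hamster ovary cells used as mammalian cytotoxicity surrogate; viability measured as cellular ATP by luminescence; potency is the fitted concentration of half-maximal effect; compound exposure lasted 48 h before reading; % is set by controls: 0 for no effect and ±100 for the full control effect; nearly all actives have a fitted effect of over 60% in size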
Giardia FBPA inh-2: confirmation of Giardia fructose-bisphosphate aldolase inhibitors. AID 2787. Potency, µM (highest dose often 57.5 µM), for the others: at the highest dose activity change, negative = inhibition, usual class: inhibitors. 1,500 compounds, 5% hits. purified Giardia aldolase enzyme activity, qHTS. shares compounds with Giardia FBPA inh-1; note: potency is the fitted concentration of half-maximal effect; % is set by controls: 0 for no effect and ±100 for the full control effect; nearly all actives have a fitted effect of over 45% in size
Rabbit FBPA inh: selectivity test for Giardia aldolase inhibitors: rabbit aldolase. shares compounds with Giardia FBPA inh-1. Rabbit muscle FBPA enzyme inhibition, selectivity counter-screen. Potency, µM (top dose mostly 57.5 µM), for the others: at the top dose activity, negative = inhibition, actives largely listed as inhibitors. 1,500 compounds, 4% hits. AID 2794; note: potency is the fitted concentration of half-maximal effect; % is set by controls: 0 for no effect and ±100 for the full control effect; nearly all actives have a fitted effect of over 60% in size
GAPDH counter: counter-screen for Giardia aldolase inhibitors: GAPDH coupling enzyme; shares compounds with Giardia FBPA inh-1; GAPDH coupling enzyme counterscreen, biochemical, qHTS; Potency, µM (highest dose often 57.5 µM), without a hit: top-dose activity change, negative = inhibition, hits mostly inhibitors; 1,500 compounds, 6% hits; AID 2795; note: potency is the fitted concentration of half-maximal effect; % is set by controls: 0 for no effect and ±100 for the full control effect; nearly all actives have a fitted effect of over 55% in size
Numbers without * were called inactive; [ ] = another dose, or the depositor's remark. This excerpt belongs to a sample that is enriched for hits. Unless noted, calls come from the whole dose curve; as a rule, active = well fitted curve in the direction sought with a large enough effect; inconclusive = small, poorly fitted or top-dose-only effect, or another doubt; inactive = no such curve, though single readings can be large; an effect the other way counts as inactive or inconclusive.

`O=C(CNCc1cccs1)Nc1ccc(N2CCCCCC2)cc1` gave CHX counter 27*, Sm TGR inh 7%, TbPYK inhibitor 5%, Giardia FBPA inh-1 18µM*, LmPK inh -5%, Shiga inhibitor 60*, Giardia growth inconclusive, Mammal cell tox -11%, Giardia FBPA inh-2 -15%, Rabbit FBPA inh -14% and GAPDH counter -13%.
`COc1ccc(CN2CCN(CCCc3ccccc3)CC2)c(OC)c1` gave CHX counter -3, Sm TGR inh -2%, Giardia FBPA inh-1 16µM*, LmPK inh 0%, Shiga inhibitor -5, Giardia growth 8%, Mammal cell tox -14%, Giardia FBPA inh-2 -1%, Rabbit FBPA inh 5% and GAPDH counter 13%.
For Cc1ccc(C(=O)c2cn(Cc3cccc(F)c3)c3nc(C)ccc3c2=O)cc1 the results were Sm TGR inh 8% and TbPYK inhibitor 3%.
`COc1ccc(NC(=O)CC(NCc2ccccn2)C(=O)O)cc1` (stereo not drawn) gave CHX counter 2, TbPYK inhibitor 0%, Giardia FBPA inh-1 11µM*, LmPK inh 0%, Shiga inhibitor 7, Giardia growth 20%, Mammal cell tox 10%, Giardia FBPA inh-2 14%, Rabbit FBPA inh -12% and GAPDH counter -11%.
Screening O=C(NC(=S)Nc1ncccn1)c1ccccc1Cl returned CHX counter 1, Sm TGR inh 18%, TbPYK inhibitor -4%, Giardia FBPA inh-1 3.5µM*, LmPK inh -5%, Shiga inhibitor 53, Giardia growth inconclusive, Mammal cell tox 0%, Giardia FBPA inh-2 2%, Rabbit FBPA inh 7% and GAPDH counter 0%.
`C[n+]1ccc(C(=O)Nc2ccccc2Cl)cc1` gave CHX counter -2, Sm TGR inh inconclusive, TbPYK inhibitor -10%, Giardia FBPA inh-1 -9%, LmPK inh -1% and Shiga inhibitor -11.
Screening CCCCC(=O)NC(=S)Nc1nnn(CCC)n1 returned CHX counter 11, Sm TGR inh -3%, TbPYK inhibitor -6%, Giardia FBPA inh-1 1.8µM*, LmPK inh -3%, Shiga inhibitor 19, Giardia growth -6%[38.3 µM], Mammal cell tox 40µM*, Giardia FBPA inh-2 -15%, Rabbit FBPA inh 8% and GAPDH counter inconclusive.
For N/C(=N\NC(=O)Nc1ccccc1)c1ccccn1 the results were CHX counter 45*, Sm TGR inh 13%, TbPYK inhibitor 0%, Giardia FBPA inh-1 20µM*, LmPK inh -1%, Shiga inhibitor 57*, Giardia growth -10%[10.4 µM], Mammal cell tox -1%, Giardia FBPA inh-2 -7%, Rabbit FBPA inh 5% and GAPDH counter -1%.
For CCN(c1ccccc1)S(=O)(=O)c1ccc(C(=O)Nc2nnc(COC)o2)cc1 the results were CHX counter -7, Sm TGR inh -12%, TbPYK inhibitor -2%, Giardia FBPA inh-1 inconclusive, LmPK inh -1% and Shiga inhibitor -39.
For CCNC(=S)NS(=O)(=O)c1ccc(C)cc1 the results were CHX counter -1, Sm TGR inh -9%, TbPYK inhibitor -5%, Giardia FBPA inh-1 3.5µM*, LmPK inh 0%, Shiga inhibitor -12, Giardia growth 17%[38.3 µM], Mammal cell tox -3%, Giardia FBPA inh-2 7%, Rabbit FBPA inh 12% and GAPDH counter -1%.
Screening O=c1c2ccccc2n2c(=S)[nH]nc2n1-c1ccccc1 returned CHX counter 2, Sm TGR inh -13%, TbPYK inhibitor inconclusive, Giardia FBPA inh-1 7.1µM*, LmPK inh 0%, Shiga inhibitor -2, Giardia growth -8%, Mammal cell tox 4%, Giardia FBPA inh-2 6%, Rabbit FBPA inh 14% and GAPDH counter 15%.
`Cc1cc(C)c2c(CC(=O)Nc3ccccc3C(F)(F)F)coc2c1` gave Sm TGR inh -6% and TbPYK inhibitor -3%.
For Cc1nc2c(-c3ccccc3)c(C)nn2c(C)c1CCC(=O)NCc1cccc(Cl)c1 the results were Sm TGR inh 0% and TbPYK inhibitor 7%.
N#Cc1cccc(N=c2ssnc2Cl)c1 was read as CHX counter 8, Sm TGR inh 45%, TbPYK inhibitor 18µM*, Giardia FBPA inh-1 20µM*, LmPK inh -23%, Shiga inhibitor -2, Giardia growth inconclusive, Mammal cell tox 2%, Giardia FBPA inh-2 -11%, Rabbit FBPA inh inconclusive and GAPDH counter 13%.
`CCCC[C@]12Cc3c(ccc4ccccc34)C(O1)C1=C(O2)C(=O)c2ccccc2C1=O` gave CHX counter 7, Sm TGR inh inconclusive, Giardia FBPA inh-1 0%[12.9 µM], LmPK inh -5%[11.5 µM] and Shiga inhibitor inactive.
For O=C(c1nc[nH]c1C(=O)N1CCc2ccccc2C1)N1CCc2ccccc2C1 the results were Sm TGR inh 3% and TbPYK inhibitor 3%.
Screening Cn1nnc(NC(=S)NC(=O)/C=C/c2ccco2)n1 returned CHX counter 2, Sm TGR inh 3.2µM*, TbPYK inhibitor -22%, Giardia FBPA inh-1 3.5µM*, LmPK inh 13%, Shiga inhibitor -4, Giardia growth -28%[38.3 µM], Mammal cell tox -2%, Giardia FBPA inh-2 -19%, Rabbit FBPA inh -20% and GAPDH counter -23%.
Screening C1CCC(C(C[C@@H]2CCCCN2)C2CCCCC2)CC1 returned Giardia FBPA inh-1 2%[21.7 µM].
